Out of some 5,500 compounds screened, about 2,000 (36%) were called active. Roughly 18% stayed inconclusive and do not appear here. No stated cut-off is given here; in the data, active means normalized growth mostly below about 0.91 (no sharp cut-off); inconclusive means no clear call, values can overlap the other calls; inactive means mostly above about 0.92. The list shows a part of the results.
Assay: chemical genetic growth profiling, strain panel (AID 1159580);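 further: tested at 20 µM; growth read once vehicle control cultures reached saturation at 30 °C; 1 = growth at the plate median or of vehicle wells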
Details: S. cerevisiae deletion strains, growth OD

Measured: normalized growth

COc1ccc(NNC(=O)c2sc3ccccc3c2Cl)cc1
inactive: locus YAR019C, strain CDC15, stronger effect = lower value 0.921 | locus YBL105C, strain PKC1, stronger effect = lower value 0.927 | locus YBR135W, strain CKS1, stronger effect = lower value 0.915 | locus YBR136W, strain MEC1, stronger effect = lower value 0.922 | locus YBR160W, strain CDC28, stronger effect = lower value 0.927 | locus YDL017W, strain CDC7, stronger effect = lower value 0.936 | locus YDL028C, strain MPS1, stronger effect = lower value 0.929 | locus YDL101C, strain DUN1, stronger effect = lower value 0.954 | locus YDL108W, strain KIN28, stronger effect = lower value 0.93 | locus YDL132W, strain cdc53, stronger effect = lower value 0.959 | locus YDR052C, strain DBF4, stronger effect = lower value 0.935 | locus YDR054C, strain cdc34, stronger effect = lower value 0.923 | locus YDR226W, strain ADK1, stronger effect = lower value 0.938 | locus YDR477W, strain SNF1, stronger effect = lower value 0.694 | locus YFL009W, strain cdc4, stronger effect = lower value 0.941 | locus YFL029C, strain CAK1, stronger effect = lower value 0.92 | locus YFR003C, strain YPI1, stronger effect = lower value 0.93 | locus YFR028C, strain CDC14, stronger effect = lower value 0.92 | locus YHR082C, strain KSP1, stronger effect = lower value 0.656 | locus YHR205W, strain SCH9, stronger effect = lower value 0.612 | locus YIL147C, strain SLN1, stronger effect = lower value 0.924 | locus YJL128C, strain PBS2, stronger effect = lower value 0.878 | locus YJR016C, strain ILV3, stronger effect = lower value 0.903 | locus YJR066W, strain TOR1, stronger effect = lower value 0.579 | locus YKL193C, strain SDS22, stronger effect = lower value 0.923 | locus YMR001C, strain CDC5, stronger effect = lower value 0.925 | locus YMR277W, strain FCP1, stronger effect = lower value 0.926 | locus YNL006W, strain LST8, stronger effect = lower value 0.914 | locus YNL161W, strain CBK1, stronger effect = lower value 0.918 | locus YNL183C, strain NPR1, stronger effect = lower value 0.595 | locus YNL207W, strain RIO2, stronger effect = lower value 0.948 | locus YNL222W, strain SSU72, stronger effect = lower value 0.906 | locus YOL078W, strain AVO1, stronger effect = lower value 0.913 | locus YOR329C, strain SCD5, stronger effect = lower value 0.927 | locus YPL209C, strain IPL1, stronger effect = lower value 0.918 | locus YPR025C, strain CCL1, stronger effect = lower value 0.929 | locus YPR106W, strain ISR1, stronger effect = lower value 0.907 | locus YPR111W, strain DBF20, stronger effect = lower value 0.918 | strain NNK1, stronger effect = lower value 0.908 | strain TSCII, stronger effect = lower value 0.923
active: locus YDL214C, strain PRR2, stronger effect = lower value 0.692 | locus YER123W, strain YCK3, stronger effect = lower value 0.287 | locus YER133W, strain GLC7, stronger effect = lower value 0.663 | locus YFR019W, strain FAB1, stronger effect = lower value 0.37 | locus YGR040W, strain KSS1, stronger effect = lower value 0.681 | locus YGR052W, strain FMP48, stronger effect = lower value 0.558 | locus YGR092W, strain DBF2, stronger effect = lower value 0.117 | locus YHR030C, strain SLT2, stronger effect = lower value 0.302 | locus YHR079C, strain IRE1, stronger effect = lower value 0.502 | locus YJL095W, strain BCK1, stronger effect = lower value 0.341 | locus YJL157C, strain FAR1, stronger effect = lower value 0.544 | locus YJR066W, strain TOR1 (second series), stronger effect = lower value 0.243 | locus YKL048C, strain ELM1, stronger effect = lower value 0.658 | locus YKL067W, strain YNK1, stronger effect = lower value 0.587 | locus YKL101W, strain HSL1, stronger effect = lower value 0.657 | locus YKL203C, strain TOR2, stronger effect = lower value 0.686 | locus YLR113W, strain HOG1, stronger effect = lower value 0.293 | locus YLR133W, strain CKI1, stronger effect = lower value 0.627 | locus YLR403W, strain SFP1, stronger effect = lower value 0.563 | locus YML070W, strain DAK1, stronger effect = lower value 0.419 | locus YMR205C, strain PFK2 (second series), stronger effect = lower value 0.659 | locus YNL020C, strain ARK1, stronger effect = lower value 0.643 | locus YNL307C, strain MCK1 (second series), stronger effect = lower value 0.262 | locus YOL136C, strain PFK27, stronger effect = lower value 0.433 | locus YOR061W, strain CKA2, stronger effect = lower value 0.299 | locus YOR119C, strain RIO1, stronger effect = lower value 0.604 | locus YOR231W, strain MKK1, stronger effect = lower value 0.507 | locus YPL031C, strain PHO85, stronger effect = lower value 0.657 | locus YPL153C, strain RAD53, stronger effect = lower value 0.525 | locus YPL204W, strain HRR25, stronger effect = lower value 0.576 | locus YPL256C, strain CLN2, stronger effect = lower value 0.441
